From PubChem BioAssay
SW480 rereplic = A quantitative high throughput screen for small molecules that induce DNA re-replication in SW480 colon adenocarcinoma cells; Potency, µM (top dose mostly 46.1 µM), for inactives: at the highest dose re-replication activation, usual class: activators; hit rate 1.8% among 340,000; AID 624297, 2012; SW480 DNA re-replication, Hoechst DNA content imaging, 48 h; also: potency is read from the fitted curve at half-maximal effect; % of control where 0% means no effect; nearly all actives have a fitted effect of over 55% in size
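SW480 cells exposed to compounds for 48 hr at 37 C, 5% CO2, then Hoechst-stained 40 min. Nuclear DNA content imaged by fluorescence scanning (405 nm excitation, 500-530 nm emission); re-replication scored as increased high-intensity nuclei.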
MCF10A rereplic = A quantitative high throughput screen for small molecules that induce DNA re-replication in MCF 10a normal breast cells; MCF 10A DNA re-replication, Hoechst nuclear intensity, 48 h; Potency, µM (series often up to 46.1 µM), without a hit: at the highest dose activity, positive = re-replication, most hits filed as activators; hit rate 2.9% among 350,000; also: potency is read from the fitted curve at half-maximal effect; % of control where 0% means no effect; nearly all actives have a fitted effect of over 50% in size
Giardia kill = Small Molecules that selectively kill Giardia lamblia: qHTS; Giardia lamblia trophozoite viability; activity change, % at 7.66 µM, hits read low; hit rate 0.15% among 340,000; AID 540267, 2011; in the data active = activity change below about -80%; inconclusive = between about -30% and that limit;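 also: parasites exposed to compound for two days anaerobically before the ATP read; % is scaled to controls: 0 for no effect and ±100 for the full control effect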
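Media and compound were dispensed first, then trophozoites at 100 cells/well; plates sat 48 hrs at 37 deg C without oxygen before ATP luminescence reagent was added and read after 15-30 min at room temperature.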
KB-3-1 cytotox = qHTS assay for MDR1-selective chemotherapeutics: Primary screen using the parental adenocarcinoma cell KB-3-1. KB-3-1 viability, CellTiter-Glo ATP luminescence, 72 h. Potency, µM (series often up to 46.1 µM), hits mostly cytotoxic. hit rate 1.4% among 400,000; also: potency is read from the fitted curve at half-maximal effect; % is scaled to controls: 0 for no effect and ±100 for the full control effect; nearly all actives have a fitted effect of over 60% in size
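Screening of KB-3-1 cells (DMEM, 10% FBS, phenol-red free) ran from lowest to highest compound concentration; after 72 h at 37 °C viability was read luminescently and curves fitted.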
KB-V1 MDR tox = qHTS assay for MDR1-selective chemotherapeutics: Primary screen using the drug-selected MDR subline cells KB-V1; KB-V1 MDR cells viability, CellTiter-Glo, 72 h; Potency, µM (series often up to 46.1 µM), usual class: cytotoxic; hit rate 3.4% among 400,000; also: potency is read from the fitted curve at half-maximal effect; % is scaled to controls: 0 for no effect and ±100 for the full control effect; nearly all actives have a fitted effect of over 60% in size
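Luminescent ATP read-out (CellTiter-Glo, 10 min) measures survival of drug-selected KB-V1 MDR cells after 72 h, 37 degrees C compound exposure. Medium: phenol-red-free DMEM, 10% FBS. Values from fitted concentration-response curves.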
S-ASM inh = Inhibitors of Secretory Acid Sphingomyelinase (S-ASM): qHTS; Sphingomyelin phosphodiesterase (Homo sapiens), P17405; placental ASM, HMU-PC fluorogenic substrate, 60 min; Potency, µM (top dose mostly 57.5 µM), for inactives: top-dose activity change, negative = inhibition, actives largely listed as inhibitors; hit rate 0.006% among 340,000; AID 504937, 2011; also: potency is read from the fitted curve at half-maximal effect
Target sequence (P17405 47-631 limits assumed): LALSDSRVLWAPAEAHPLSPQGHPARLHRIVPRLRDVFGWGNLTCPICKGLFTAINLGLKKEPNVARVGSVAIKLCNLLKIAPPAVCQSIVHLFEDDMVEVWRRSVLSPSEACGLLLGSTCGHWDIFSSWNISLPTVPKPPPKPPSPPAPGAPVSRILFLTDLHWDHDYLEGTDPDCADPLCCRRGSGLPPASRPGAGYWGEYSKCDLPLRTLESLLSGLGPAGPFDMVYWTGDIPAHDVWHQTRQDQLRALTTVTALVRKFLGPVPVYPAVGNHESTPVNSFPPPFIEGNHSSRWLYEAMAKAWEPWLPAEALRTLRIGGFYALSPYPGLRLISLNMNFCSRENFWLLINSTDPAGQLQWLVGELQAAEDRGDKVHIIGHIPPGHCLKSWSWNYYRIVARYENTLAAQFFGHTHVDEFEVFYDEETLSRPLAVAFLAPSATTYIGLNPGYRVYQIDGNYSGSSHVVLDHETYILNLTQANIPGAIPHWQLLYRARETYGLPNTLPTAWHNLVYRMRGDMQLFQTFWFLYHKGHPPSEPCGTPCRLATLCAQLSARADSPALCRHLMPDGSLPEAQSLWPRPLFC
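Human placenta-derived ASM enzyme was preincubated with compound for 10 minutes at room temperature, then given fluorogenic substrate HMU-PC0 (9 uM final) for 60 minutes at 37 °C; a pH 10 stop preceded fluorescence reading at Ex 386/Em 447 nm.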
An asterisk follows results filed as active; i = inactive; ? = inconclusive; · = not tested or not shown. An excerpt weighted towards active compounds, which were near 6.9% of everything screened. Unless noted, calls follow the shape of the dose curve; as a rule, active = well fitted curve in the direction sought with a large enough effect; inconclusive = small, poorly fitted or top-dose-only effect, or another doubt; inactive = no such curve, though single readings can be large; an effect the other way counts as inactive or inconclusive.

SMILES	SW480 rereplic	MCF10A rereplic	Giardia kill	KB-3-1 cytotox	KB-V1 MDR tox	S-ASM inh
COc1ccc(-c2cc(NCc3ccc(C)cc3)n3cnnc3n2)cc1	·	·	·	i	i	·
CC(C)(C)C(=O)NC(NC(=O)C(C)(C)C)c1ccc([N+](=O)[O-])cc1	0%	2%	-18	i	?	2%
C[C@H](CO)N1C[C@H](C)[C@@H](CN(C)S(=O)(=O)c2ccc(Cl)cc2)Oc2ccc(NS(=O)(=O)c3ccccc3)cc2CC1=O	-4%	6%	-21	i	?	-4%
N#C/C(=C\c1ccc(OCC(N)=O)cc1)c1ccccc1	-4%	25%	-8	i	i	-1%
Cc1ccc(NC(=O)C2CCCN(c3ncnc4onc(C)c34)C2)c(Cl)c1 (centres undefined)	·	·	·	2.6µM*	?	·
Cc1cccc(C)c1NC(=O)CN(C)CC(=O)Nc1ccc(F)c(Cl)c1	-2%	-1%	-7	i	15µM*	4%
COc1cccc(-c2onc3ccc(C4(C)OCCO4)cc23)c1	16%	18µM*	8	i	i	-1%
N#C/C(=C\c1cn(-c2ccccc2)nc1-c1cc2ccccc2o1)c1nc2ccccc2[nH]1	2.9µM*	?	18	i	?	189%
CCOc1c(OC(C)=O)ccc(/C=C/c2ccc3cccc(OC(C)=O)c3n2)c1[N+](=O)[O-]	?	?	-14	?	12µM*	-11%
COc1ccc(C)cc1NC(=O)Nc1cccc(OCc2cc(=O)n3ccc(C)cc3n2)c1	·	·	·	i	i	·
CCOc1ccc2nc(NC(=O)c3cccc(-c4cc5ccccc5oc4=O)c3)sc2c1	16µM*	?	5	i	?	6%
O=C(/C=C/c1ccc(O)c([N+](=O)[O-])c1)c1ccc2ccccc2c1	?	7.3µM*	?	i	i	-30%
COc1ccc2c(C(=O)NCc3ccc4c(c3)OCO4)c(-c3ccc(S(C)(=O)=O)cc3)sc2c1	3.7µM*	118%	24	i	i	443%
COc1ccccc1CCc1nnc(CCC(=O)N(C)Cc2cccc3ncccc23)o1	0%	?	2	i	8.2µM*	-2%
CN1C(=O)C(CC(=O)Nc2ccc(Cl)cc2)N(Cc2ccco2)C1=S (centres undefined)	140%	21µM*	26	i	i	-5%
Cc1nc2ccccc2nc1SCC(=O)c1ccccc1	-1%	13%	-2	?	2.6µM*	-3%
CC1CCCN(S(=O)(=O)c2ccc3c(c2)c(=O)nc2ccc(Cl)cn23)C1 (centres undefined)	?	4.6µM*	20	i	i	i
CN(C/C=C\c1ccccc1)Cc1cccc2ccccc12	0%	18%	·	·	·	·
COc1ccc2cc(C(C)=O)c(=O)oc2c1	0%	1%	20	i	i	27%
CCCN1C(=O)/C(=C/c2c(NCCCOCC)nc3c(C)cccn3c2=O)SC1=S	1%	8%	18	i	i	2%
CCc1ccc(NC(=O)CC(NCc2cccnc2)C(=O)O)cc1 (centres undefined)	·	·	·	i	i	·
Cc1ccc2c(c1)C(O)(C1COC(C)(C)CC1=O)C(=O)N2C (centres undefined)	?	?	-2	?	i	-1%
Cc1ccnc(N2CCCC(C(=O)Nc3ccc(C)c(C)c3)C2)n1 (centres undefined)	-7%	16µM*	-19	i	i	1%
CC(=O)Nc1ccc(NC(=O)C2Cc3c(-c4cccc(C(C)=O)c4)ccnc3O2)cc1 (centres undefined)	·	·	·	i	i	·
COc1ccc(OC)c(CCNC(=O)c2cc3c(-c4ccccc4F)nn(C)c3s2)c1	·	·	·	?	i	·
CCc1ccc(S(=O)(=O)c2nnn3c2nc(NC2CCCC2)c2sccc23)cc1	·	·	·	i	i	·
